According to PubChem BioAssay (NCI):
This is part of a sample that, as a whole, favours compounds with a hit. Of some 83,000 tested, about 20% had one in any assay.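 Cells were grown in 96-well plates and exposed to the test compound at a single concentration for 48 hours; results are reported as percent growth, with values below 10 considered active.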 The source made the active and inactive calls.

Each compound was assayed on SK-MEL-2 melanoma (assay: NCI-60 one-dose screen, 48 h (100 = growth as untreated, 0 = no growth, -100 = all killed)). Conditions: 10 µM unless noted.
Experimental: Growth inhibition of the SK-MEL-2 human tumor cell line is measured as a screen for anti-cancer activity. Cells are grown in 96 well plates and exposed to the test compound for 48 hours. Compounds are tested at a single concentration, which is 10^-5 M for most compounds. The reported endpoint is percent growth (GI% or GIPRCNT), where numbers from 0 - 100% represent growth inhibition, and numbers from -100% - 0 represent cell death. For example, a value of 40 represents 60% growth inhibition. A value of 0 means no net growth occurred over the course of the experiment. A value of -40 indicates 40% of cells at the beginning of the experiment died by the end of the experiment. A value of -100 means all cells are dead at the end of the experiment.
NCI-60 Human Tumor Cell Lines Screen was performed using the standard one-dose NCI protocol, which is described in more detail at https://dtp.cancer.gov/discovery_development/nci-60/default.htm.
Compounds with GIPRCNT values below 10 were considered active. Activity score was based on GIPRCNT using the following formula: […]
Score is 0 for GIPRCNT values of 100 or above, 50 for GIPRCNT values of 0, and 100 for GIPRCNT values of -100.

SMILES | growth
O=C(Nc1nc2ccc(OC(F)(F)F)cc2s1)c1ccc(F)cc1 | -22.6% (active)
CCn1cnc(C[C@H](NC(=O)[C@H](CCCCNC(=O)Nc2cc(C(F)(F)F)cc(C(F)(F)F)c2)NC(=O)Nc2cc(C(F)(F)F)cc(C(F)(F)F)c2)C(=O)OC)c1 | -100% [100 µM] (active)
COc1cc(/C=N/NC(=O)c2ccc(C(F)(F)F)nc2Nc2cc(Cl)ccc2C)cc(OC)c1OC | 88.8% (inactive)
CC(=O)O[C@H]1CC[C@@]2(C)C(=CC[C@@H]3[C@@H]2CC[C@]2(C)C(c4cccnc4)=CC[C@@H]32)C1 | 23.6% (inactive)
c1ccc(Nc2ccc(Nc3nc(-c4ccccc4)nc4ccccc34)cc2)cc1 | 83.1% (inactive)
COc1ccc([N+](=O)[O-])c(S(=O)(=O)c2ccc(Cl)cc2)n1 | 92.9% (inactive)
Cc1n(Cc2ccc3ccccc3c2)c2ccccc2[n+]1Cc1ccc2ccccc2c1 | -74.6% (active)
C=CCNC(=O)/C(=C/c1cccc([N+](=O)[O-])c1)NC(=O)c1ccccc1 | 18.9% (inactive)
c1ccc2nc(Cn3c[n+](Cc4ccc5ccccc5n4)c4ccccc43)ccc2c1 | 28.9% (inactive)
C[C@@H]1C[C@@H]([C@@H](CC2CC(=O)NC(=O)C2)OC(=O)CC(=O)c2ccccc2)C(=O)[C@@H](C)C1 | 12.5% (inactive)
O=C(/C=C(\Nc1ccccc1)c1ccccc1)c1cn(-c2ccc([N+](=O)[O-])cc2)nn1 | 5.29% (active)
COc1cccc(/C=N/Nc2nc3ccccc3s2)c1OC | 81% (inactive)
COc1ccc2nc(-c3ccc(Cl)cc3)cc(-c3nnc(SCC(=O)Nc4ccc(C(C)=O)cc4)n3-c3ccccc3)c2c1 | 91.5% (inactive)
OC(c1cc(-c2cccc(Cl)c2)nc2ccccc12)C1CCCCN1 (stereo not given) | -92% (active)
Clc1ccc2[nH]cc(-c3cncn3CCc3ccccc3)c2c1 | 52.5% (inactive)
CC[C@@H](C)/C=C(C)/C=C/C(=O)c1c(O)c(-c2ccc(O)cc2)cn(OC2CC(=O)CCC(C)OC(=O)CC2O)c1=O (stereo not given in full) | 19.8% (inactive)
COc1ccc2ncccc2c1Cc1c(OC)ccc2ncccc12 | 75.6% (inactive)
CCOC(=O)/C=C1/SC(=Nc2ccc(C#N)cc2)N(Cc2ccco2)C1=O | 78.5% (inactive)
O=C(COc1cccc(/C=C2\Cc3ccccc3C2=O)c1)c1ccc(Cl)cc1 | 72.8% (inactive)
CCOC(=O)N1CCC(N=C2CSc3nnc(-c4cc(C(F)(F)F)cc(C(F)(F)F)c4)n3N2)CC1 | -22.5% (active)

SMILES | growth
O=C1N=C(N2CCOCC2)S/C1=C\c1cn(-c2ccccc2)nc1-c1ccccc1 | 81.7% (inactive)
O=C1Nc2ccc(C(=O)O)c(O)c2C1=O | 103% (inactive)
O=C(Nc1ccccc1)P(=O)(O)c1ccccc1 | 118% (inactive)
CCOc1cc(/C=C/C(=O)C(C(=O)/C=C/c2ccc(OC(=O)CNc3nc4ccccc4[nH]3)c(OCC)c2)C(=O)CNc2nc3ccccc3[nH]2)ccc1OC(=O)CNc1nc2ccccc2[nH]1 | 13.2% (inactive)
CCCn1c(N)c(C(=O)CNc2ccc(I)cc2)c(=O)[nH]c1=O | -7.88% (active)
O=c1ccn(C2CC=C(CO)O2)c(=O)[nH]1 (stereo not given) | 105% (inactive)
COc1cc(/C=N/OC(=O)Nc2ccccc2)cc(OC)c1OC | 115% (inactive)
COc1ccc(CCN2C(=O)CCC3=C2CCCC3=O)cc1OC | 122% (inactive)
O=CNc1ccc2c(c1)Cc1cc([N+](=O)[O-])ccc1-2 | 19.2% (inactive)
COc1cc(/C=C/C(=O)CC(=O)/C=C/c2ccc(OC(=O)C3C4CC5CC(C4)CC3C5)c(OC)c2)ccc1OC(=O)C1C2CC3CC(C2)CC1C3 (stereo not given) | 93.1% (inactive)
COc1cnc2c(c1)C(=O)c1c-2n(CCCN2CCOCC2)c(=O)c2cc(F)ccc12 | 21.4% (inactive)
COc1ccc(C2=NN(C(N)=S)C(c3ccc4c(c3)OCO4)C2)cc1 (stereo not given) | 47% (inactive)
O=C(Nc1nc(-c2ccc(Cl)cc2)cs1)c1cc(-c2ccc(Br)cc2)nc2ccc(Cl)cc12 | 22.8% (inactive)
O=C(O)C1CCN(S(=O)(=O)c2ccc(-c3ccccc3)cc2)CC1 | 5.44% (active)
O=C1NC(=S)S/C1=C\c1cc(Br)ccc1O | 100% (inactive)
COc1c(O)cc2c(c1CC=C(C)C)OC(=O)c1c(cc(O)c(CC=C(C)C)c1O)O2 | 55.5% (inactive)
O=C1CSC(c2ccccc2O)N1c1nnc(Cn2ccnc2)o1 (stereo not given) | 90.3% (inactive)
O=C(CC1Sc2ccccc2NC1=O)NNc1cccc(Cl)c1Cl (stereo not given) | 87% (inactive)
CCC(C)C1NC(=O)C(CCNCS(=O)(=O)O)NC(=O)C(NC(=O)C(CCNCS(=O)(=O)O)NC(=O)C(NC(=O)C(CCNCS(=O)(=O)O)NC(=O)CCCCC(C)C)C(C)O)CCNC(=O)C(C(C)O)NC(=O)C(CCNCS(=O)(=O)O)NC(=O)C(CCNCS(=O)(=O)O)NC(=O)C(C(C)CC)NC1=O (stereo not given) | 39.9% (inactive)
COc1cc2c(cc1OC)C(CC1(O)CCCCC1)N(S(=O)(=O)c1ccc(C)cc1)CC2 (stereo not given) | 6.69% [100 µM] (active)
